Source: PubChem BioAssay AID588354 (The Scripps Research Institute Molecular Screening Center, 2011)
Hit rate of the full screen: of about 360,000 compounds, about 430 (0.12%) were called active. This is one part of a sample in which actives are shown more often than they occur.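 Rule for the calls: active = inhibition above the campaign mean plus 3 SD, with each screening campaign given its own cutoff (cut at about 60% in these data); inactive = the rest.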

target: Nuclear receptor coactivator 1 (Homo sapiens) (UniProt Q15788); assay: NCOA1 GAL4-fusion reporter inhibition – cell-based, luminescence, primary screen (AID 588354); conditions: HEK293 GAL4-SRC1 luciferase reporter, at 3.6 µM, hits give high values;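 note: 0% = DMSO treated cells and 100% = gossypol at 36 µM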
Sequence (Q15788 whole entry, looked up, the tested form may be a part): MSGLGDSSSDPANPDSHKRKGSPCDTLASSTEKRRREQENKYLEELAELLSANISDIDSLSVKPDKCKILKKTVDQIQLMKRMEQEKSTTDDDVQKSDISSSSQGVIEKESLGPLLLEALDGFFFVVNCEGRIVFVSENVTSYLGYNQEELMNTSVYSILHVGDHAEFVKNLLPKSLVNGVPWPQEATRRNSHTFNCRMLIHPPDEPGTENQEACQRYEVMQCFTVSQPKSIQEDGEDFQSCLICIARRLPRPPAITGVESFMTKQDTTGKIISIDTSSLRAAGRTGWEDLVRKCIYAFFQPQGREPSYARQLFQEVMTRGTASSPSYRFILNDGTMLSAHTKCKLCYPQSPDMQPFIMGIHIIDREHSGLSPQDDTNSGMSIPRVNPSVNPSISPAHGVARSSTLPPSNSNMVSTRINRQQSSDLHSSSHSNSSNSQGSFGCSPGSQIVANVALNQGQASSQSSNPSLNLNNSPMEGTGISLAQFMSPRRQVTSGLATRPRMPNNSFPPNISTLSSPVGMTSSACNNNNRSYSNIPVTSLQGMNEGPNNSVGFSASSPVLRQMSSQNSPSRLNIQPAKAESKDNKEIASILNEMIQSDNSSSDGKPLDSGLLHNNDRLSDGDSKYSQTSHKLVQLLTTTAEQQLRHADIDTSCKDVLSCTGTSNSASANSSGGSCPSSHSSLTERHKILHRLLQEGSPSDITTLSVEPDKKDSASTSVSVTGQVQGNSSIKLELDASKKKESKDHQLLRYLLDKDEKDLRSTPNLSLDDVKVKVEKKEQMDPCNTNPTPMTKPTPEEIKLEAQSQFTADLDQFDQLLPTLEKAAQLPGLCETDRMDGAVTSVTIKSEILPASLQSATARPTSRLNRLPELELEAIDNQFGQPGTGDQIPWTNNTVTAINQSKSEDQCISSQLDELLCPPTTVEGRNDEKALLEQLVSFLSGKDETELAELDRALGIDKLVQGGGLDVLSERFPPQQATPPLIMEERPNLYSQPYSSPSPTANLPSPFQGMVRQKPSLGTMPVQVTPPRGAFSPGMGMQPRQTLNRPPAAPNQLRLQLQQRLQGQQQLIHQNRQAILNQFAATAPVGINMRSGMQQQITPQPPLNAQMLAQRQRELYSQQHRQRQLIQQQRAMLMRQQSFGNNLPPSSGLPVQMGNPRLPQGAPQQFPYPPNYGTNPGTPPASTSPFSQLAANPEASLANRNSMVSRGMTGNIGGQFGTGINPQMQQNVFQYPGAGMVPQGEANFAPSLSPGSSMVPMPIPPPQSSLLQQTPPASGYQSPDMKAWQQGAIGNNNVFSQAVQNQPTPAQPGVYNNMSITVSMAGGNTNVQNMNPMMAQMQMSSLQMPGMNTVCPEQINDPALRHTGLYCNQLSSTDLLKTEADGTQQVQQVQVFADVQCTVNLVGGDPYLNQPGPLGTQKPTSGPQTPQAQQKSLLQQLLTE

Question: CC(=O)OC1C2(CC3N4C(=O)C5(CO)SSC4(CC31O)C(=O)N5C)OC(C)C(C)(C)C2=O (stereo not given) was tested. Which inhibition did it give?
Answer: Its inhibition is 23.6% (inactive).

Question: For Cc1cccc(-n2c(C)nc3cc(C(=O)N4CCC5(CC4)OCCO5)ccc32)c1, which inhibition is on record?
Answer: The inhibition was 7.63% (inactive).

Question: With Cn1cc(C(=O)OCC(=O)N2CCCC2)c2ccccc21 as the compound, how does the inhibition read?
Answer: Its inhibition is -5.08% (inactive).

Question: How did the inhibition turn out when COC1C(O)C(C)OC(OC2CCC3(C=O)C(CCC4C3CCC3(C)C(C5=CC(=O)OC5)CCC43O)C2)C1O (stereo not given) was run?
Answer: The inhibition was 90.4% (active).

Question: With N[C@@H](Cc1c[nH]c2ccccc12)c1nnc(SCc2c(F)cccc2Cl)o1 as the compound, how does the inhibition read?
Answer: The inhibition was -58.9% (inactive).

Question: Which inhibition does the source give for C[C@]12CC[C@H](O)C[C@H]1CC[C@@H]1C2CC[C@]2(C)[C@@H](C3=CC(=O)OC3)[C@@H](O)C[C@]12O (stereo not given in full) here?
Answer: The inhibition was 53.1% (inactive).

Question: CNC(=O)N(C)c1nnc(C(C)(C)C)s1 was tested. Which inhibition did it give?
Answer: Its inhibition is -3.52% (inactive).

Question: For COC(=O)C1=C(c2ccc(Cl)c(C(F)(F)F)c2)C[C@@H]2CC[C@H]1N2C(=O)NC(C)C, which inhibition is on record?
Answer: Its inhibition is 1.75% (inactive).

Question: How did the inhibition turn out when O=C(COc1ccc2ccccc2c1)N1CCN(Cc2ccncc2)CC1 was run?
Answer: The inhibition was -6.36% (inactive).

Question: For CCC(C)(O)C(=O)OC1C(=O)OC2CC3C(C)=CC(=O)C(O)C3(C)C3C4(O)OCC23C1C(C)C4O (stereo not given), which inhibition is on record?
Answer: The inhibition was 95.5% (active).

Question: For CCOc1ccc(-c2cc(C)[n+](CCN(CC)CC)c(-c3ccc(OCC)cc3)c2)cc1, which inhibition is on record?
Answer: Its inhibition is 62% (active).

Question: With CCOC(=O)CC(SP1(=S)OCC2(CCCCO2)C(C2CCCCO2)O1)C(=O)OCC (stereo not given) as the compound, how does the inhibition read?
Answer: Its inhibition is -3.46% (inactive).

Question: With CCC1(C)CC(CCNCc2ccc(N(C)C)cc2)(c2ccc(F)cc2)CCO1 (stereo not given) as the compound, how does the inhibition read?
Answer: Its inhibition is -23.1% (inactive).

Question: For CC1CCC(N(C)C2CCN(C)CC2)CC1 (stereo not given), which inhibition is on record?
Answer: The inhibition was 9.39% (inactive).

Question: With Cc1ccccc1NC(=O)COC(=O)c1cc(C)n(C2CC2)c1C as the compound, how does the inhibition read?
Answer: The inhibition was -22.1% (inactive).
